Reference: PubChem BioAssay AID1047 (SRMLSC, 2008)
Hit rate of the full screen: of about 1,500 compounds, about 1,400 (93%) were called active. The set was probably picked from earlier hits. The list is a sample of the results. Entries with a potency or affinity are not part of this list. Values without a mark were called inactive. No rule for the calls is given here.

Assay: growth suppression of PTEN-null colon cells, dose response, cell-based, HCT116 PTEN knockout (AID 1047)
Conditions: CellTiter-Glo, 60 h; series mostly up to 30 µM; viability: at the top concentration

| Structure (SMILES) | viability |
| --- | --- |
| Cc1sc2c(=O)n3c(nc2c1C(=O)NCCCN1CCOCC1)CCCCC3 | 83.3% |
| CC(=O)ON1C(C)(C)CC(OC(=O)c2ccccc2)CC1(C)C | 91.2% |
| O=C(COC(=O)c1cccnc1Nc1cccc(C(F)(F)F)c1)NCc1ccc2c(c1)OCO2 | 100% |
| CC(C)c1cc(=O)oc2c3c4c(cc12)CCCN4CCC3 | 88.1% |
| CNC(=S)N/N=C(\C)c1ccc(N2CCOCC2)cc1 | 95.4% |
| O=S(=O)(NCCc1csc(-c2cccnc2)n1)c1ccc2c(c1)OCCO2 | 100% |
| COc1ccc(CCn2c(N)c(C(=O)NCc3ccco3)c3nc4ccccc4nc32)cc1OC | 82.2% |
| C=CCNc1nnc(SC2CC(=O)N(c3ccc(OC)cc3)C2=O)s1 (stereo not given) | 99.3% |
| OCCn1c(C(F)(F)F)nc2ccccc21 | 104% |
| O=C(Nc1ccccc1Cl)NC1(C(=O)N2CCCC2)CCCCC1 | 106% |
| O=C(N/N=C/c1ccc(O)c(O)c1O)/C(=C/c1ccc([N+](=O)[O-])cc1)NC(=O)c1ccccc1 | 81.5% |
| Cc1ccccc1NC(=O)c1ccc2c(c1)OCCO2 | 91.1% |
| O=C(NNc1nc2cc3c(cc2s1)OCO3)c1cccc(F)c1 | 92.5% |
| COc1cccc(OCC(=O)NN=C2c3ccccc3-c3ccccc32)c1 | 105% |
| COc1ccc(C(=O)OC2CCN(c3ncc(C(F)(F)F)cc3Cl)CC2)cc1 | 97.8% |
| O=C1[C@H]2[C@H]3[C@H](O)[C@H](O)C/C(=N\OC[C@@H](O)COCc4ccco4)[C@@H]3CC[C@H]2C(=O)N1c1ccc(F)cc1F | 107% |
| COC(=O)COc1ccc(S(=O)(=O)NCc2ccncc2)cc1 | 111% |
| c1ccc2c(c1)CCCC2C1=NCCN1 (stereo not given) | 94.9% |
| CC(C[N+](C)(C)C)OC(N)=O (stereo not given) | 102% |
| CCOc1c(OC)ccc2c3c(c(=O)oc12)CCCC3 | 95.5% |
| OC1C2CN3CCN(C2)CC1(Cc1ccccc1)C3 (stereo not given) | 88.9% |
| Cc1cc(NC(=O)c2sc(Nc3cccc(C(F)(F)F)c3)nc2N)no1 | 86.6% |
| CCC(C)C1C(C#N)=C(N)Oc2n[nH]c(C)c21 (stereo not given) | 80.5% |
| Cc1[nH]nc2c1C(c1ccsc1C)C(C#N)=C(N)O2 (stereo not given) | 89.2% |
| CCOC(=O)N1CCN(C(=O)c2nn(-c3ccc(C)cc3)c(=O)c3c2c2ccccc2n3C)CC1 | 89.2% |
| COc1ccc(C(=O)OCC(=O)c2cc(OC)ccc2OC)c(OC)c1 | 89.9% |
| CCOc1ccc(N(CC(=O)NC2CCCCCC2)S(=O)(=O)c2c(C)noc2C)cc1 | 96.9% |
| CCCCCn1c(Sc2ccccc2)nc2c1c(=O)[nH]c(=O)n2C | 81.8% |
| CCN(CCNC(=O)Nc1ccc(Cl)cc1)c1ccccc1 | 99.6% |
| O=C(c1nnc(Cc2ccc(Cl)cc2)o1)N1CCc2ccccc2C1 | 98.8% |
